In PubChem BioAssay (NCI):
About 83,000 compounds went through this panel and 20% of them were active in at least one assay; those are over-represented in the sample as a whole.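 Treatment: one concentration, 48 hours, 96-well format. Scoring: percent growth, with anything below 10 considered active.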 Calls of active or inactive are those of the source.

Key:
Test in all cases: NCI-60 one-dose screen, 48 h (100 = growth as untreated, 0 = no growth, -100 = all killed)
Conditions in all cases: 10 µM unless noted
[1] = tested on: HCT-15 colon
[2] = tested on: HT29 colon
[3] = tested on: SNB-75 CNS
[4] = tested on: SNB-19 CNS
[5] = tested on: U251 CNS
[6] = tested on: PC-3 prostate
[7] = tested on: SK-MEL-5 melanoma
[8] = tested on: UACC-62 melanoma
[9] = tested on: LOX IMVI melanoma
[10] = tested on: SK-MEL-28 melanoma
[11] = tested on: SK-MEL-2 melanoma
[12] = tested on: EKVX NSCLC
[13] = tested on: SN12C renal
[14] = tested on: UO-31 renal
[15] = tested on: ACHN renal
[16] = tested on: CAKI-1 renal
[17] = tested on: A498 renal
[18] = tested on: CCRF-CEM leukemia
[19] = tested on: MOLT-4 leukemia
[20] = tested on: TK-10 renal

Measured: growth

C#Cc1nc(C(=O)NCCC(=O)Nc2ccc(NC(=O)c3ccc(/C=C/C(=O)c4nccn4C)cc3)cc2)cs1
inactive: [1] 16.7% | [3] 56.6% | [4] 35.1% | [6] 42.5% | [7] 87% | [8] 38.6% | [10] 84.8% | [11] 100% | [12] 65.3% | [13] 14.4% | [14] 30.7% | [16] 38.9% | [17] 90.5% | [19] 19.9%
active: [2] 2.68% | [5] 3.44% | [9] -90.1% | [15] -67.5% | [18] -21.2%

Nc1cc(F)ccc1NC(=O)c1ccc(NC(=O)C/C=C/c2cccnc2)cc1
inactive: [1] 29.5% | [2] 24.5% | [3] 51.3% | [4] 46.7% | [5] 34.1% | [6] 36.6% | [7] 49.7% | [8] 42.1% | [9] 39.7% | [10] 49.4% | [12] 73% | [13] 29.5% | [14] 52.6% | [20] 52.9% | [15] 55.9% | [16] 66.4% | [17] 43.2% | [18] 24.6% | [19] 40.7%

CCOC(=O)C(=O)CC(=O)N1C(=S)NC(=O)C1CC(C)C (configuration not stated)
inactive: [1] 94.8% | [2] 113% | [3] 100% | [4] 99.9% | [5] 105% | [6] 103% | [7] 95.6% | [8] 96.3% | [9] 98% | [10] 99.6% | [12] 98.2% | [13] 97.6% | [14] 84% | [20] 106% | [15] 103% | [16] 102% | [17] 98.6% | [18] 100% | [19] 108%

Cc1occc1-c1nc2s/c(=C/c3ccc(-c4cc(C(F)(F)F)ccc4Cl)o3)c(=O)n2n1
inactive: [1] 104% | [2] 106% | [3] 97.5% | [4] 98.5% | [5] 105% | [6] 97.7% | [7] 99.7% | [8] 93.8% | [9] 101% | [10] 112% | [11] 109% | [12] 100% | [13] 98.4% | [14] 87.4% | [15] 102% | [16] 89.2% | [17] 105% | [18] 117% | [19] 113%

Cc1cc(C(NC(=O)CCCCCNc2cccc3c2C(=O)N(C2CCC(=O)NC2=O)C3=O)c2ccc3c(c2)OC(F)(F)O3)c(O)c2ncccc12 (configuration not stated)
inactive: [1] 72.2% | [2] 71.8% | [3] 50.8% | [4] 51.6% | [5] 33.6% | [6] 32.3% | [7] 37% | [8] 63.3% | [9] 57.9% | [10] 81% | [11] 62.6% | [12] 71.3% | [13] 49.9% | [14] 77.2% | [15] 63.5% | [16] 50% | [17] 95.1% | [18] 38.6% | [19] 42.5%

CC[C@H](CO)Nc1ccc2ncc(C#Cc3cncc(C(=O)Nc4ccc(CN5CCN(C)CC5)c(C(F)(F)F)c4)c3)n2n1
active: [1] -38.1% | [2] -35.6% | [3] -91.3% | [4] -22.4% | [5] -85.3% | [6] -31.7% | [7] -95.4% | [8] -57.7% | [9] -98.8% | [10] -79.9% | [11] -97.7% | [12] -64.3% | [13] -65.1% | [14] -83.3% | [15] -98.6% | [16] -79.7% | [17] -99.4% | [18] 1.55% | [19] -3.11%

O=C(NCc1ncc[nH]1)c1ccc(-c2nc3ccc4[nH]ncc4c3c3c2CCCC3)cc1
active: [6] 2.66% | [7] 8.91% | [8] 4.94% | [9] 3.29% | [10] -1.75% | [11] -32.6% | [17] -13.7% | [19] -23.5%
inactive: [1] 48% | [2] 22.3% | [3] 30.1% | [4] 13.9% | [5] 13.2% | [12] 47.9% | [13] 10.5% | [14] 51.6% | [15] 42%

CCOP(=O)(OCC)OC[C@]12CCC(C)(C)C=C1[C@H]1CC[C@@H]3[C@@]4(C)CC[C@H](OP(=O)(OCC)OCC)C(C)(C)[C@@H]4CC[C@@]3(C)[C@]1(C)CC2
active: [1] -73.3% | [2] -42.4% | [3] -11.5% | [4] -12.4% | [5] -84.9% | [6] 0.0741% | [7] -93.4% | [8] -29.4% | [9] -90.1% | [10] -31% | [11] -60.9% | [12] -10.3% | [13] -70.6% | [14] -61% | [15] -8.2% | [16] -63% | [17] -8.86% | [18] -23.2% | [19] -20.4%

COC(=O)C1(C)CCC[C@]2(C)[C@H]3C[C@H]4C(C(C)C)=C[C@]3(CC[C@@H]12)[C@H]1[C@@H]4[C@@H](OC(=O)c2ccco2)CC[C@@H]1OC(=O)c1ccco1 (some centres not stated)
inactive: [1] 107% | [2] 116% | [3] 97.8% | [4] 98.4% | [5] 100% | [6] 87.9% | [7] 102% | [8] 92.6% | [9] 111% | [10] 104% | [11] 107% | [12] 99.1% | [13] 101% | [14] 101% | [15] 112% | [16] 95.8% | [17] 115% | [18] 105% | [19] 103%

COc1ccccc1-n1cc(C#N)c(N)c1C(=O)c1ccc(C)cc1
inactive: [1] 47.1% | [2] 73.7% | [3] 82% | [4] 77.1% | [5] 79.4% | [6] 74.5% | [7] 92% | [8] 22.2% | [9] 80.1% | [10] 73.9% | [11] 79.1% | [12] 89.1% | [13] 91.1% | [14] 90% | [15] 101% | [16] 78.5% | [17] 74.9% | [18] 85.6% | [19] 83.1%

COc1ccc(/C=C(\C#N)C(=O)N2c3ccccc3Sc3ccc(SC)cc32)cc1F
inactive: [1] 94.9% | [2] 103% | [3] 87.6% | [4] 90.4% | [5] 92.9% | [6] 88.9% | [7] 93% | [8] 71.3% | [9] 88.8% | [10] 98.9% | [12] 97.8% | [13] 99.4% | [14] 76.2% | [20] 97.1% | [15] 88.5% | [16] 68.9% | [17] 79.5% | [18] 93.9% | [19] 82.9%

O=S(=O)(NCCNc1nccc(-n2cnc3ccccc32)n1)c1ccc(C(F)(F)F)cc1
inactive: [1] 60.7% | [2] 68% | [3] 46.8% | [4] 69.8% | [5] 69.6% | [6] 45.5% | [8] 42.4% | [9] 57.4% | [10] 77.2% | [11] 67.8% | [12] 34.7% | [13] 72.5% | [14] 39.9% | [15] 60.8% | [16] 43.1% | [17] 56.6% | [18] 57.6% | [19] 45.2%
active: [7] 8.48%

CNC(=O)c1cc(-c2ccc(NS(=O)(=O)c3ccc(C)cc3)cc2)nc2cccnc12
inactive: [1] 105% | [2] 109% | [3] 104% | [4] 99.8% | [5] 101% | [6] 99.7% | [7] 103% | [8] 90.4% | [9] 100% | [10] 119% | [11] 102% | [12] 95.9% | [13] 103% | [14] 81.5% | [15] 104% | [16] 94.4% | [17] 106% | [18] 109% | [19] 100%

CN1CCN(Cc2ccc(NC(=O)c3cncc(C#Cc4cnc5ccc(OCC6(C)COC6)nn45)c3)cc2C(F)(F)F)CC1
active: [1] -78.6% | [2] -37.5% | [3] -68.7% | [4] -86.1% | [5] -62% | [6] -69% | [7] -93.2% | [8] -90.5% | [9] -93.5% | [10] -89.2% | [11] -75.7% | [12] -83.3% | [13] -76.2% | [14] -91.8% | [15] -96.1% | [17] -97.7% | [18] 1.98% | [19] 1.9%

CCOC(=O)C(=O)/C(=C\c1ccc(Cl)cc1)C(=O)N1C(=S)NC(=O)C1CC(C)C (configuration not stated)
inactive: [1] 92.8% | [2] 108% | [3] 101% | [4] 99.1% | [5] 101% | [6] 93.6% | [7] 92.8% | [8] 91.5% | [9] 112% | [10] 95.1% | [11] 112% | [12] 91% | [13] 96.9% | [14] 86.1% | [15] 99.5% | [16] 91.3% | [17] 102% | [18] 91.2% | [19] 98.4%
